Binding signal data for one sequence are collected here from PMC7862700, “An all-to-all approach to the identification of sequence-specific readers for epigenetic DNA modifications on cytosine”.

Holding throughout (assay): DAPPL (digital affinity profiling via proximity ligation, sequencing); 10 mM Tris-HCl pH 7.5, 50 mM NaCl, 1 mM DTT, 4% glycerol, room temperature, 30 min; GST-TFs on glutathione beads, 16-mer random dsDNA library, 0.1% formaldehyde crosslink after washing; high values mean tight binding
One test deals with T1, FEV (Homo sapiens, UniProt Q99581 1-238).
T1 sequence: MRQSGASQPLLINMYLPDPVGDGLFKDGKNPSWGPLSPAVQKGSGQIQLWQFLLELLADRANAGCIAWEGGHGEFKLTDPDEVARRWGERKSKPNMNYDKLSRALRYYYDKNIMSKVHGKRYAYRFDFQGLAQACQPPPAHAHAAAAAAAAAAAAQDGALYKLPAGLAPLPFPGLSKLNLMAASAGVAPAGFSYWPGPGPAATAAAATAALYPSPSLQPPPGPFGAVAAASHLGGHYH
Conditions: protein: recombinant; tags: N-terminal GST; dsDNA, one strand shown. In short, it runs like this: (§1)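 Human transcription factors were made in yeast as GST fusions, captured on glutathione beads and barcoded with DNA. With a tag-only sample included, the pool was incubated with 200 nmole of a random double-stranded 16-mer DNA library in Tris/NaCl/DTT/glycerol buffer at room temperature for 30 min, then crosslinked with 0.1% formaldehyde after washing, ligated by proximity, amplified and sequenced. For binding signal, each hexamer's read frequency for a factor is divided by its frequency for the tag-only sample.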

Another test addresses ETV5 (Homo sapiens, UniProt P41161 1-510). Conditions: protein: recombinant; tags: N-terminal GST; dsDNA, one strand shown. In short, it runs like this: as §1
The target in another test is HSF1 (Homo sapiens, UniProt Q00613 1-529). Particulars: protein: recombinant; tags: N-terminal GST; chain copies: 3; dsDNA, one strand shown. In short, it runs like this:
as §1

Another test concerns the target T2, SPIC (Homo sapiens, UniProt Q8N5J4 1-248).
T2 sequence: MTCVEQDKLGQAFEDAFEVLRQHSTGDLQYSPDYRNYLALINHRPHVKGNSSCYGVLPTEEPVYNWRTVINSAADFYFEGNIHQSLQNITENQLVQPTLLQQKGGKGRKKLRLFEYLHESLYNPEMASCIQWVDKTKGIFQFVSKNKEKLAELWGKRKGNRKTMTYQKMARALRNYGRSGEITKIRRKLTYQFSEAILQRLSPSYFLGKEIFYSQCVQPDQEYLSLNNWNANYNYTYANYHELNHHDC
Particulars: protein: recombinant; tags: N-terminal GST; dsDNA, one strand shown. The essentials:
as §1

A further test addresses ELF4 (Homo sapiens, UniProt Q99607 1-663). Particulars: protein: recombinant; tags: N-terminal GST; dsDNA, one strand shown. The essentials:
as §1

Another test has as its target T3, ELK4 (Homo sapiens, UniProt P28324-2 1-405).
T3 sequence: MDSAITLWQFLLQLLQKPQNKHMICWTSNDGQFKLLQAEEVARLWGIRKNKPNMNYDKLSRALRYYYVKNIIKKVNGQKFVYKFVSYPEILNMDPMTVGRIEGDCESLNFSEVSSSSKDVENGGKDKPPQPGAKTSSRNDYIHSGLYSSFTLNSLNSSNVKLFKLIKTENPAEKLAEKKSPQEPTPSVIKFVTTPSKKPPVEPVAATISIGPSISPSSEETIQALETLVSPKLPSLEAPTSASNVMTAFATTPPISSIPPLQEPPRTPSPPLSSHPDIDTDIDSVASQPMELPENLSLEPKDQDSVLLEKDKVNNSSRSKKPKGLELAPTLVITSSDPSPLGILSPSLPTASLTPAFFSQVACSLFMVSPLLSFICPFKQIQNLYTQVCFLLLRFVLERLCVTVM
Particulars: protein: recombinant; tags: N-terminal GST; dsDNA, one strand shown. The essentials: as §1

The next test has as its target T4, ETV2 (Homo sapiens, UniProt O00321 1-342).
T4 sequence: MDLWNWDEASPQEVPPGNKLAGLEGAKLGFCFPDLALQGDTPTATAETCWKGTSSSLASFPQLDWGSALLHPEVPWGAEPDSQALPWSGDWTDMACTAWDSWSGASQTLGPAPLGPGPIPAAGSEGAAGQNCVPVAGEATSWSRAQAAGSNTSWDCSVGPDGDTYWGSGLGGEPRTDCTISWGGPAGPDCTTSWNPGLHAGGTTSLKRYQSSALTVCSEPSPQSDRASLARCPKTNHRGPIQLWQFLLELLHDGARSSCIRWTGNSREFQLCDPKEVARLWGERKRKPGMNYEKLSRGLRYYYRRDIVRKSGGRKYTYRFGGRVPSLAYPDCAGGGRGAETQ
Particulars: protein: recombinant; tags: N-terminal GST; dsDNA, one strand shown. The essentials:
as §1

In another test the target is T5, ELF3 (Homo sapiens, UniProt P78545 1-371).
T5 sequence: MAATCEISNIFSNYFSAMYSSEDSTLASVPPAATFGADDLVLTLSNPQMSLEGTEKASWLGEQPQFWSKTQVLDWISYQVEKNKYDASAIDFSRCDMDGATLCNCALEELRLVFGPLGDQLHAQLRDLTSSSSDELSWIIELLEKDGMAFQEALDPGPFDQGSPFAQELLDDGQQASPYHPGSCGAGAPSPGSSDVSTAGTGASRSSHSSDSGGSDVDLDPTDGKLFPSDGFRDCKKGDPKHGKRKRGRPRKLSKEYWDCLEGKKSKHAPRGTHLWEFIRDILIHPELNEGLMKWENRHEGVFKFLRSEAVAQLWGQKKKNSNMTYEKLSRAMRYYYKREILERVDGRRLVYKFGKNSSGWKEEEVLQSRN
Conditions: protein: recombinant; tags: N-terminal GST; dsDNA, one strand shown. In short, it runs like this: as §1

For the next test, the target named is CRX (Homo sapiens, UniProt O43186 1-299). Conditions: protein: recombinant; tags: N-terminal GST; dsDNA, one strand shown. The essentials: as §1
The target of a further test is ETV1 (Homo sapiens, UniProt P50549 1-477). Conditions: protein: recombinant; tags: N-terminal GST; dsDNA, one strand shown. The essentials: as §1
A further test concerns the target T6, ERF (Homo sapiens, UniProt P50548 1-548).
T6 sequence: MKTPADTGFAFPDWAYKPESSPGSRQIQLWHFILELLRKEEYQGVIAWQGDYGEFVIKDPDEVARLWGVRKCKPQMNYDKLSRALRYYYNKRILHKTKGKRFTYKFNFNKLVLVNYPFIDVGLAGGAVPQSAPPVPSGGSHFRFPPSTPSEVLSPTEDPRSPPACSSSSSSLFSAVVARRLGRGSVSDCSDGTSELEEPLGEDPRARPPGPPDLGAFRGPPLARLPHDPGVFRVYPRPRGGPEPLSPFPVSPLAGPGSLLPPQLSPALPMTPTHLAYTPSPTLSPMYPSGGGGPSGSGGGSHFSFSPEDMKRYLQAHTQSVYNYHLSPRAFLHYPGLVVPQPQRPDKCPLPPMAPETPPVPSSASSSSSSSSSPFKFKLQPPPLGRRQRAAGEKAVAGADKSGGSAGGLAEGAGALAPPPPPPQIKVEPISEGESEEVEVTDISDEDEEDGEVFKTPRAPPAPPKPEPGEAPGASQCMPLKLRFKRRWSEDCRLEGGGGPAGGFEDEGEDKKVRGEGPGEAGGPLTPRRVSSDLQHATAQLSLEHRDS
Conditions: protein: recombinant; tags: N-terminal GST; dsDNA, one strand shown. The essentials: as §1

Another test concerns the target T7, ETV3L (Homo sapiens, UniProt Q6ZN32 1-361).
T7 sequence: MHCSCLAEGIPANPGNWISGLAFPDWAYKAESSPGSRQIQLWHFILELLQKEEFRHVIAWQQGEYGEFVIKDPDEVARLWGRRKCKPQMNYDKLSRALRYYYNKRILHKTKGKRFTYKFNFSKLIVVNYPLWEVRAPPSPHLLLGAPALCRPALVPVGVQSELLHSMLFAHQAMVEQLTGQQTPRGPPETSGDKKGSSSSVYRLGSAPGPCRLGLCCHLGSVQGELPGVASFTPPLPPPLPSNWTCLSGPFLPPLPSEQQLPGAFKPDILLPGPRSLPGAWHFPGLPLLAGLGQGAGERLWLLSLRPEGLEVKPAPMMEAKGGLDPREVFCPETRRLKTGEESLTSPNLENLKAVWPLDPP
Particulars: protein: recombinant; tags: N-terminal GST; dsDNA, one strand shown. In short, it runs like this: as §1

The target of the next test is T8, ETS2 (Homo sapiens, UniProt P15036 1-469).
T8 sequence: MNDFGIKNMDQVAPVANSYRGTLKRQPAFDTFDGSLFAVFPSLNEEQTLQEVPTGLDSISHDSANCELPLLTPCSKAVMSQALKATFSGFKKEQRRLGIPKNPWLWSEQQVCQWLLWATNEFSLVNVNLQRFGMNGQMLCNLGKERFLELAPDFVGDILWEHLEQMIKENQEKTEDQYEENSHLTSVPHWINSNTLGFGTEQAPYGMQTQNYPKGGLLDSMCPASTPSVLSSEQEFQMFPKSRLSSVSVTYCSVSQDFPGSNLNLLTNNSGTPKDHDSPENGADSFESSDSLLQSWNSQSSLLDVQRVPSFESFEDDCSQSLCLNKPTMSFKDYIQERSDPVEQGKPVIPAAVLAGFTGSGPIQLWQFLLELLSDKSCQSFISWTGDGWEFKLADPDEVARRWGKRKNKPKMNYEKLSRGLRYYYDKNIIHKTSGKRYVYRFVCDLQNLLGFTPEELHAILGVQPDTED
Conditions: protein: recombinant; tags: N-terminal GST; dsDNA, one strand shown. The essentials:
as §1

Another test addresses T9, SPDEF (Homo sapiens, UniProt O95238 1-335).
T9 sequence: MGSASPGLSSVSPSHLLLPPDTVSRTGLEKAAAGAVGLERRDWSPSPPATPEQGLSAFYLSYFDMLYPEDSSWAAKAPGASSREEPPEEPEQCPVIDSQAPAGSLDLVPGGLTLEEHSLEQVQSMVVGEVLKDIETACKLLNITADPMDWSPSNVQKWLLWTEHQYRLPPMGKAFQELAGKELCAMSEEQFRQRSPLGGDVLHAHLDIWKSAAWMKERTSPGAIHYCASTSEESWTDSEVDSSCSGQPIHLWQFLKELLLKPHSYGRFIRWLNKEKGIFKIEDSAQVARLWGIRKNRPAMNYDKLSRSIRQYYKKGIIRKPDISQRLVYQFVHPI
Particulars: protein: recombinant; tags: N-terminal GST; dsDNA, one strand shown. In short, it runs like this:
as §1

For a further test, the target named is T10, ETV7 (Homo sapiens, UniProt Q9Y603 1-341).
T10 sequence: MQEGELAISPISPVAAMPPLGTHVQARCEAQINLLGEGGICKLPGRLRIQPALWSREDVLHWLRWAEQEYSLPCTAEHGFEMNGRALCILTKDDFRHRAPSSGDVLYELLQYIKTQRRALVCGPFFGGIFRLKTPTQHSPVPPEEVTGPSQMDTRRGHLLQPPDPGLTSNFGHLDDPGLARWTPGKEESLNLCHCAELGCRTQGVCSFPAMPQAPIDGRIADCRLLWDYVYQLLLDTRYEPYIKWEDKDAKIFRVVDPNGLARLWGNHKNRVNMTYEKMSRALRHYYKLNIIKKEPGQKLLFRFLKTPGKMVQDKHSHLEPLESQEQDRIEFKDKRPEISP
Conditions: protein: recombinant; tags: N-terminal GST; dsDNA, one strand shown. In short, it runs like this: as §1

The target of another test is T11, ELF5 (Homo sapiens, UniProt Q9UKW6-2 1-255).
T11 sequence: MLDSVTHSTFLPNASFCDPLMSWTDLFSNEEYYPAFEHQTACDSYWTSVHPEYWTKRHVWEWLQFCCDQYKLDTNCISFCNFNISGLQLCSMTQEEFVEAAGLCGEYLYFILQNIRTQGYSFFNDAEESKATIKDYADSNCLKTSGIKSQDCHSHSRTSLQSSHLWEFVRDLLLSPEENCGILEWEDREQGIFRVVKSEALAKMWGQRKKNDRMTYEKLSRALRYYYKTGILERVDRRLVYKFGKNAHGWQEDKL
Particulars: protein: recombinant; tags: N-terminal GST; dsDNA, one strand shown. The essentials:
as §1

For the next test, the target named is T12, ETV3 (Homo sapiens, UniProt P41162-2 1-143).
T12 sequence: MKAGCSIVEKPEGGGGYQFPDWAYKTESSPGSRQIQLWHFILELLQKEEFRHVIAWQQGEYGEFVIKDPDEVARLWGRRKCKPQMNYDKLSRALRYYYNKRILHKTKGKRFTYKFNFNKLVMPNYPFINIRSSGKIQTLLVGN
Conditions: protein: recombinant; tags: N-terminal GST; dsDNA, one strand shown. The essentials: as §1

Another test has as its target ETV6 (Homo sapiens, UniProt P41212 1-452). Particulars: protein: recombinant; tags: N-terminal GST; dsDNA, one strand shown. In short, it runs like this: as §1

ETV1, sequence (P50549 whole entry): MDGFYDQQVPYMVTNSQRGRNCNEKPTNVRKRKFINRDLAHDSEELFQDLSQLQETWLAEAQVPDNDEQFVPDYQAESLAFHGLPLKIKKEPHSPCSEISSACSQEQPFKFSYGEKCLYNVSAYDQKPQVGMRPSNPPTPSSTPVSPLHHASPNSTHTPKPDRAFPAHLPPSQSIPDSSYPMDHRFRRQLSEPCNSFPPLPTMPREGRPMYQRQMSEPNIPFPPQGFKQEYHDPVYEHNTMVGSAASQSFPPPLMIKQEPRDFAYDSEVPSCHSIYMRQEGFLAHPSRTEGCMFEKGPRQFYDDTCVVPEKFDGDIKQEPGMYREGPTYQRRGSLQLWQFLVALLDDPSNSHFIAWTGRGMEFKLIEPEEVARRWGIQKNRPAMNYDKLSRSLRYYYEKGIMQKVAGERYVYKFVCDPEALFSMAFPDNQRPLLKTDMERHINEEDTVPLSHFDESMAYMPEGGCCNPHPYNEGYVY
ETV6, sequence (P41212 whole entry): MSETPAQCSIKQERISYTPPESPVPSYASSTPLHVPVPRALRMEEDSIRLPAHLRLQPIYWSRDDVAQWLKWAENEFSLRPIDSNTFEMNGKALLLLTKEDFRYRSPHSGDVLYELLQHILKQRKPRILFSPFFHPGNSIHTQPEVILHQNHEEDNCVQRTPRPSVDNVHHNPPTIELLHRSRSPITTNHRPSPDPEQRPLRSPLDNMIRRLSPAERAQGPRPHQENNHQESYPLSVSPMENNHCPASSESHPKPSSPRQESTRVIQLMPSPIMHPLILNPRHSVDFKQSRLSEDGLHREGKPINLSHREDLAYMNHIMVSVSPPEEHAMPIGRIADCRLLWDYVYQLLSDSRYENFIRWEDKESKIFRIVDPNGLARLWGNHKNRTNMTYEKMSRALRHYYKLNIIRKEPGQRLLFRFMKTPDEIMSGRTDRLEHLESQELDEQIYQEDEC
ETV5, sequence (P41161 whole entry): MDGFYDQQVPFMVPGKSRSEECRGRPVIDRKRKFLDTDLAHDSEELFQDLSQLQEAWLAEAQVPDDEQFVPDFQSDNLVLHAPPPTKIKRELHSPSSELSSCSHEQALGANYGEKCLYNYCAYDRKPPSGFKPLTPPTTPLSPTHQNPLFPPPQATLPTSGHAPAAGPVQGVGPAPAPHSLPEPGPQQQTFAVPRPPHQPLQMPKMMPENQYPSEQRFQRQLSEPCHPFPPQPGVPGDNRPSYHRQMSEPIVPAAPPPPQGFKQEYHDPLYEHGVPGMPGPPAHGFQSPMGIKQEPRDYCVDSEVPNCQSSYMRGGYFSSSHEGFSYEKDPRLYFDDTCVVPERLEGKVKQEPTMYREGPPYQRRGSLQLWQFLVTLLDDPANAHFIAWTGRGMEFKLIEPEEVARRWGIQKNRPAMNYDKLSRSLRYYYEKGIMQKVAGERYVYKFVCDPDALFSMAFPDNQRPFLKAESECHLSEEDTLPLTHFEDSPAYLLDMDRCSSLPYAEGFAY
CRX, sequence (O43186 whole entry): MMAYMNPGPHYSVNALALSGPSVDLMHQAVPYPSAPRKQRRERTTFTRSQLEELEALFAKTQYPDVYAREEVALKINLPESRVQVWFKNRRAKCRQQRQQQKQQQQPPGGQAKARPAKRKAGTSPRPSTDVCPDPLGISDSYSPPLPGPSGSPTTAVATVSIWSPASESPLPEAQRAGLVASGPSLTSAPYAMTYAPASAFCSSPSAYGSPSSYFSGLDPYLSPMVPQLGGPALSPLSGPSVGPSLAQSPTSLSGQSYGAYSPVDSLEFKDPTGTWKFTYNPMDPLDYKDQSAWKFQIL
HSF1, sequence (Q00613 whole entry): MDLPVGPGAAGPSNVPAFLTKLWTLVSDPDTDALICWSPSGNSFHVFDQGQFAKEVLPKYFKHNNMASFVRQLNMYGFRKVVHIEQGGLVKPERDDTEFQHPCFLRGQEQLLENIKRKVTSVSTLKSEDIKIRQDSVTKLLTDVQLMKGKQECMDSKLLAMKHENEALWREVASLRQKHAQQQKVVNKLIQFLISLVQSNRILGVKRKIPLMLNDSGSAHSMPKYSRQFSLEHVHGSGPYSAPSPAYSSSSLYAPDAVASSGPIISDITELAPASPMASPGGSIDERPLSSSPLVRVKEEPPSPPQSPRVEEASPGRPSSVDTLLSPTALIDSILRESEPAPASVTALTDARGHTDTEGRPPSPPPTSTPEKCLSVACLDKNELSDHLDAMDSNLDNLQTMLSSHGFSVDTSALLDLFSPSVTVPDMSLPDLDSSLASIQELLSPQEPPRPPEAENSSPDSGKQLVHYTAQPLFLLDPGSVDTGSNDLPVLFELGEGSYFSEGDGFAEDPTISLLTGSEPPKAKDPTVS
ELF4, sequence (Q99607 whole entry): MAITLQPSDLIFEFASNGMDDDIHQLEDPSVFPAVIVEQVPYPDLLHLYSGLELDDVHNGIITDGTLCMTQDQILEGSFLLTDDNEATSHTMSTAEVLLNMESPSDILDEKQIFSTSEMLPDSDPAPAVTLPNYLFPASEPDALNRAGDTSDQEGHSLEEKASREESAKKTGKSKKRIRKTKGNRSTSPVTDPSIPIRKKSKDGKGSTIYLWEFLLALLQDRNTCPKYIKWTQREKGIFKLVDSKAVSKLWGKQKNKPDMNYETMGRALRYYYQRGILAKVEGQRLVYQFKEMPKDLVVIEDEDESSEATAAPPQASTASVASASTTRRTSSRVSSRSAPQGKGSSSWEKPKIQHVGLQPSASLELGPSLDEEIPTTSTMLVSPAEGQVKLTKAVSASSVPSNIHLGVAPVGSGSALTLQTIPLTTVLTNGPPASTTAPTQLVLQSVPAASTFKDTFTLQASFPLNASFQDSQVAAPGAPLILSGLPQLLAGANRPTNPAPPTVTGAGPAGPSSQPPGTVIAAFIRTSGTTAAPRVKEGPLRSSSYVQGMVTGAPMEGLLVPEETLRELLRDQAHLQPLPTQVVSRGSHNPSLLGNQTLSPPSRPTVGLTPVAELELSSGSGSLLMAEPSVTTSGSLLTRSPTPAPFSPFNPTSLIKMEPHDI

In the case of TATTTA, the binding signal with FEV is 1.4 fold enrichment (6-mer frequency, TF over GST control); in the test with ETV5, 1.47 fold enrichment (6-mer frequency, TF over GST control); in the test with HSF1, 1.75 fold enrichment (6-mer frequency, TF over GST control); in the test with SPIC, 1.69 fold enrichment (6-mer frequency, TF over GST control); with ELF4, 1.45 fold enrichment (6-mer frequency, TF over GST control); with ELK4, 1.66 fold enrichment (6-mer frequency, TF over GST control). For the same sequence, the binding signal with ETV2 was 1.43 fold enrichment (6-mer frequency, TF over GST control); with ELF3, 1.57 fold enrichment (6-mer frequency, TF over GST control); with CRX it was 2.47 fold enrichment (6-mer frequency, TF over GST control); with ETV1, 1.51 fold enrichment (6-mer frequency, TF over GST control); in the test with ERF, 1.65 fold enrichment (6-mer frequency, TF over GST control); with ETV3L it was 1.44 fold enrichment (6-mer frequency, TF over GST control). In addition, the binding signal in the test with ETS2 was 1.55 fold enrichment (6-mer frequency, TF over GST control); with SPDEF it was 1.47 fold enrichment (6-mer frequency, TF over GST control); in the test with ETV7 it was 1.45 fold enrichment (6-mer frequency, TF over GST control); with ELF5, 1.37 fold enrichment (6-mer frequency, TF over GST control); with ETV3, 1.41 fold enrichment (6-mer frequency, TF over GST control); with ETV6, 1.43 fold enrichment (6-mer frequency, TF over GST control).
